Rows were chosen to be rich in hits. Some 6.8% of all compounds tested hit in one or more screens of this group.
T cruzi growth – T. cruzi intracellular proliferation inhibitors, primary screen, cell-based, beta-gal Tulahuen parasites, NIH3T3 host, luminescence; T. cruzi beta-gal in NIH3T3, GalScreen luminescence, 90 h; inhibition, % at 8.34 µM; 77,000 compounds, 5.9% hits;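 active means mean inhibition above about 93%, with at least 55% of replicates each passing it, limit read from the data, passing the limit was not always enough; inconclusive means only one of those two conditions holds; inactive means neither condition holds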
Pf Dd2 growth – P. falciparum Dd2 growth inhibitors, primary screen, SYBR Green fluorescence, single dose replicates; AID 1159554, 2015; 72 h; hits give low values; activity change, % at 10 µM; 94,000 compounds, 2.3% hits; in the data active means activity change below about -80%; inconclusive means no clear call, values can overlap the other calls
C diff growth – C. difficile growth inhibitors, primary screen, HTS. AID 1259249, 2017. Clostridium difficile clinical isolate growth, OD600, 24 h; hits give low values. growth activity, negative = inhibition, % at 16 µg/mL (by protocol). 86,000 compounds, 0.25% hits;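 active means mean growth activity at or below -80% and every replicate also at or below -80%; inconclusive means mean at or below -80% but some replicate above -80%; inactive means mean growth activity above -80%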;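 further: 0% = DMSO wells and -100% = levofloxacin 16 µg/mL wells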
* hit, by the source's call; u = inconclusive; x = not tested or not shown.

SMILES | T cruzi growth | Pf Dd2 growth | C diff growth
C[C@H](CO)N1C[C@H](C)[C@H](CN(C)S(=O)(=O)c2cccs2)Oc2c(NC(=O)Nc3ccccc3)cccc2C1=O | 19.2 | -17.3 | 2.3
COc1ccc(S(=O)(=O)N(C)C[C@H]2OCCCC[C@H](C)Oc3ccc(NC(=O)Nc4ccccc4)cc3C(=O)N([C@@H](C)CO)C[C@H]2C)cc1 | 48.7 | -83.3* | -2.9
CCCN(C)C[C@@H]1OCCCC[C@H](C)Oc2ccc(NS(=O)(=O)c3ccc(C)cc3)cc2C(=O)N([C@@H](C)CO)C[C@H]1C | 61.8 | -93.9* | 13.0
C[C@H]1CN([C@@H](C)CO)S(=O)(=O)c2ccc(-c3ccccc3F)cc2O[C@@H]1CN(C)C(=O)C1CC1 | 49.7 | -36.1 | -18.3
COc1ccc(S(=O)(=O)Nc2ccc3c(c2)C(=O)N([C@H](C)CO)C[C@@H](C)[C@@H](CN(C)C(=O)C2CCCCC2)OCCCC[C@@H](C)O3)cc1 | 77.9 | -76.3 | -0.8
CCCC#Cc1ccc2c(c1)O[C@@H](CN(C)C(=O)CC1CC1)[C@@H](C)CN([C@@H](C)CO)S2(=O)=O | 57.1 | -30.6 | -3.2
O=C(C[C@H]1C=C[C@H](NC(=O)Cc2ccccn2)[C@H](CO)O1)NCCCN1CCOCC1 | -29.8 | 16.8 | x
CC(=O)N(C)C[C@H]1Oc2ncc(-c3cccc(F)c3)cc2C(=O)N([C@H](C)CO)C[C@@H]1C | -3.2 | 20.5 | 1.8
CCCC#Cc1ccc2c(c1)O[C@H](CN(C)S(C)(=O)=O)[C@@H](C)CN([C@H](C)CO)S2(=O)=O | 26.2 | -7.0 | 6.7
C[C@@H]1CN([C@@H](C)CO)S(=O)(=O)c2ccc(C#Cc3ccccc3F)cc2O[C@@H]1CN(C)C(=O)c1ccc2c(c1)OCO2 | x | -78.1 | -4.8
CCCNC(=O)[C@@H]1[C@@H](CO)[C@@H]2Cn3c(ccc(-c4ccc(C(=O)N(C)C)cc4)c3=O)[C@@H]2N1CCC | 37.3 | 9.3 | 1.0
CC(C)C#Cc1ccc2c(c1)O[C@@H](CN(C)Cc1ccncc1)[C@H](C)CN([C@@H](C)CO)S2(=O)=O | 121.2* | -73.7 | -8.6
COc1ccc2c3c([nH]c2c1)[C@H](CO)N(CC1CC1)CC31CCN(Cc2ccccc2F)CC1 | x | -84.8* | 15.5
C[C@@H]1CCCCO[C@@H](CN(C)S(=O)(=O)c2ccc(Cl)cc2)[C@@H](C)CN([C@@H](C)CO)C(=O)c2cc(NC(=O)Nc3ccc(F)cc3)ccc2O1 | 92.4 | -72.2 | -4.2
C[C@@H]1CN([C@H](C)CO)C(=O)c2cc(NS(=O)(=O)c3ccccc3)ccc2O[C@@H](C)CCCCO[C@@H]1CN(C)Cc1ccc2c(c1)OCO2 | x | -68.7 | x
CCC(=O)N1CCC2(CC1)CN(CC1CCCCC1)[C@H](CO)c1c2c2ccc(OC)cc2n1C | x | 41.7 | x
C[C@H](CO)N1C[C@H](C)[C@@H](CN(C)S(=O)(=O)c2ccc(Cl)cc2)Oc2ccc(NC(=O)CCCCCC(=O)Nc3ccccc3N)cc2C1=O | x | -86.5* | -6.5
C(=C\c1ccc(C2[C@@H]3CN(Cc4ccc5c(c4)OCO5)C[C@H]2N3)cc1)/c1ccccc1 (stereo not given in full) | x | u | -98.7*
C[C@H](CO)N1C[C@H](C)[C@@H](CN(C)C(=O)Nc2ccc(F)cc2)Oc2ccc(NC(=O)Nc3ccc(C(F)(F)F)cc3)cc2CC1=O | 10.4 | -87.6* | 16.9
CCS(=O)(=O)Nc1ccc2c(c1)C(=O)N(C)C[C@H](OC)[C@@H](C)CN(CCC(F)(F)F)[C@@H](C)CO2 | -8.1 | 5.8 | x
CCCN(C)C[C@H]1OCCCC[C@@H](C)Oc2ccc(NS(=O)(=O)c3ccc(C)cc3)cc2C(=O)N([C@H](C)CO)C[C@H]1C | 75.2 | -89.3* | 20.5
O=C1[C@@H]2[C@@H](CC(COc3ccccc3)=C3[C@@H](c4ccccc4)OB(O)C[C@@H]32)C(=O)N1Cc1ccccc1 | x | x | 0.7
O=C(C[C@H]1C[C@@H]2c3cc(NC(=O)C4CCOCC4)ccc3O[C@@H]2[C@@H](CO)O1)NCc1ccccn1 | 28.4 | -10.1 | -0.1
C[C@H](CO)N1C[C@H](C)[C@H](CN(C)Cc2ccccc2)Oc2c(NC(=O)Nc3ccc(C(F)(F)F)cc3)cccc2C1=O | 63.6 | -0.4 | 13.1
COc1cccc(NC(=O)C[C@@H]2CC[C@@H]3[C@H](COc4ccc(NC(=O)C5CCC5)cc4C(=O)N3C)O2)c1 | x | -32.4 | -1.5
SMILES | T cruzi growth | Pf Dd2 growth | C diff growth
C[C@@H]1CN([C@H](C)CO)C(=O)c2cc(NC(=O)CCC(F)(F)F)ccc2O[C@@H](C)CCCCO[C@@H]1CN(C)S(=O)(=O)c1cccs1 | 68.3 | -84.7* | 5.6
O=C(C[C@H]1C=C[C@H](NS(=O)(=O)c2ccc(F)cc2)[C@@H](CO)O1)N1CCN(c2ccccc2)CC1 | -23.6 | 8.9 | x
O=C(C1CCCC1)N1CC[C@@H]2[C@H](CO)Nc3ccc(C4=CCCCC4)cc3[C@@H]21 | x | -83.4* | -0.6
Cc1ccc(S(=O)(=O)N(C)C[C@H]2Oc3ccc(NS(=O)(=O)c4c(C)noc4C)cc3C(=O)N([C@@H](C)CO)C[C@@H]2C)cc1 | -14.7 | -40.8 | -9.3
C[C@@H]1CN([C@H](C)CO)S(=O)(=O)c2ccc(-c3ccncc3)cc2O[C@H]1CN(C)Cc1ccc(Oc2ccccc2)cc1 | 52.6 | -87.4* | 10.7
CN1c2ccc(C3=CCCCC3)cc2[C@@H]2[C@@H](CCN2C(=O)C2CC2)[C@@H]1CO | x | -33.4 | 4.2
C[C@H](CO)N1C[C@H](C)[C@@H](CN(C)C(=O)Nc2ccc(-c3ccccc3)cc2)OCc2ccccc2-c2c(n(C)c3ccccc23)C1=O | x | -94.1* | 7.4
C[C@@H]1CN([C@@H](C)CO)C(=O)c2cc(N(C)C)ccc2O[C@@H](C)CCCCO[C@@H]1CN(C)C(=O)Cc1ccccc1 | 43.8 | -5.7 | -3.4
COc1cc(CN2C[C@@H]3N[C@H](C2)C3c2ccc(-c3cncnc3)cc2)cc(OC)c1 (stereo not given in full) | x | -11.7 | -1.0
COc1ccccc1-c1ccc([C@H]2[C@@H](C#N)N(C(=O)C3CCC3)[C@@H]2CO)cc1 | 94.9 | 11.3 | -2.7
COCC#Cc1ccc2c(c1)O[C@H](CN(C)S(=O)(=O)c1cccc(F)c1)[C@H](C)CN([C@@H](C)CO)S2(=O)=O | 42.2 | -69.2 | 6.1
CCCN(C)C[C@H]1OCCCC[C@@H](C)Oc2ccc(NS(=O)(=O)c3ccc(Cl)cc3)cc2C(=O)N([C@@H](C)CO)C[C@H]1C | 33.0 | -85.9* | 8.7
C[C@@H]1CN([C@@H](C)CO)C(=O)c2cc(NC(=O)Nc3ccc(F)cc3)ccc2O[C@@H](C)CCCCO[C@H]1CN(C)C(=O)Cc1ccccc1 | -27.6 | 4.6 | -2.0
COc1ccc(NC(=O)Nc2ccc3c(c2)C(=O)N([C@@H](C)CO)C[C@@H](C)[C@@H](CN(C)S(=O)(=O)c2ccc(OC)cc2)O3)cc1 | 53.4 | 30.9 | 4.5
COc1ccc(S(=O)(=O)N(C)C[C@@H]2Oc3cc(C#CC4CCCCC4)ccc3S(=O)(=O)N([C@H](C)CO)C[C@H]2C)cc1 | 38.5 | -85.7* | x
C[C@@H]1CCCCO[C@@H](CN(C)Cc2ccc(C(=O)Nc3ccccc3N)cc2)[C@@H](C)CN([C@H](C)CO)C(=O)c2cc(NC(=O)Nc3ccc(C(F)(F)F)cc3)ccc2O1 | x | -82.8* | 47.2
C[C@H]1CN([C@@H](C)CO)C(=O)c2c(c3ccccc3n2C)-c2ccccc2CO[C@@H]1CN(C)C(=O)Nc1ccc(F)cc1 | 31.0 | -37.4 | 10.3
CCCC#Cc1ccc([C@@H]2[C@H]3CN(Cc4cncnc4)CCCCN3[C@H]2CO)cc1 | 91.0 | 5.1 | -2.3

Bioassay records from PubChem.
